TAG inh = triacylglycerol accumulation inhibition; H9c2 cells, Nile Red lipid (TAG) fluorescence; cells loaded with 200 µM oleic acid; inhibition, % at 12.5 µM; 0.66% of 230,000 active;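 active = pattern-corrected inhibition of lipid staining of at least 50% with the nuclear-stain viability signal not falling by more than 50%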
aDG glyco act = increases alpha dystroglycan glycosylation. Pro5-aDG cells, alpha-DG glycosylation AlphaScreen (IIH6); 0% Pro5, 100% B10-LARGE cell signal. activation, % at 10 µM. 0.22% of 360,000 active. AID 624168;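 active = activation of at least 8% versus controls, or a plate z-score of at least 8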;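 also: Pro5 are CHO cells carrying HIG-tagged alpha-DG that lacks glycosylation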
MPTP inh = blocks calcium-induced mitochondrial swelling | isolated mouse mitochondria, Ca2+ swelling absorbance, 30 min | inhibition, % at 10 µM | 1.4% of 360,000 active;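 active = inhibition of 50% or more, scaled per plate between neutral and stimulator controls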
NadD block = NadD (S. aureus) enzyme inhibition | purified NadD enzyme, colorimetric absorbance read-out | inhibition, % at 20 µM | 0.78% of 360,000 active; in the data active = inhibition above about 26%
Rh123 counter = Rhodamine 123 counter-screen of mitochondrial pore hits; shares compounds with MPTP inh; isolated mitochondria, membrane potential, Rhodamine 123 fluorescence; inhibition, % at 10 µM; 78% of 5,000 active; AID 624504; in the data active = inhibition above about 22%
MPTP swell DR = dose response confirmation of mitochondrial permeability transition pore inhibitors; isolated mitochondria swelling, absorbance; 58% of 780 active; AID 651561; IC50, µM; shares compounds with MPTP inh; in the data active = IC50 below about 20 µM
MPTP counter DR = counter-screen for mitochondrial permeability transition pore inhibitors, dose response; shares compounds with MPTP inh; isolated mitochondria counterscreen, fluorescence read-out; IC50, µM; 49% of 780 active; in the data active = IC50 below about 80 µM
Large screens that a line does not name were inactive (follow-up assays come after a bar, where shown). Compounds with a hit are over-represented: about 2.7% of the library has one in this group of screens.

C[C@H](CO)N1C[C@H](C)[C@@H](CN(C)S(=O)(=O)c2cccc(F)c2)Oc2ncc(Br)cc2C1=O	none
COc1cc(CCc2ccccc2)c(C(=O)O)c(O)c1C/C=C(/C)CCC=C(C)C	MPTP inh 87 | Rh123 counter 56
COc1ccc(NS(=O)(=O)c2cccc(NC(=O)c3ccc(Cl)nc3)c2)cc1	aDG glyco act 8.5, MPTP inh 100 | Rh123 counter 94
COc1ccc2nc(-n3c(C)ccc3C)sc2c1	none (no result: TAG inh)
NS(=O)(=O)c1ccc(NC(=O)Nc2ccc(Cl)cc2)cc1	MPTP inh 77.0 | Rh123 counter 84.8
c1ccc(CNCCCNCCCCNCCCNCc2ccccc2)cc1	MPTP inh 84 | Rh123 counter inactive | MPTP swell DR 1.4 | MPTP counter DR inactive
OCCNCc1cccc(OCc2ccc(Cl)cc2)c1	MPTP inh 64.5 | Rh123 counter inactive | MPTP swell DR 5.63 | MPTP counter DR inactive
O=C(Nc1cccc(Oc2ccccc2)c1)C1Cc2c(-c3ccc4c(c3)OCO4)ccnc2O1 (configuration not stated)	none
CCOC(=O)C1C(=O)CC(=O)C(C(=O)OCC)C1c1ccc(O)cc1 (configuration not stated)	none
NS(=O)(=O)c1ccc(NC(=S)Nc2cc(Cl)c(Cl)cc2Cl)cc1	MPTP inh 88.0 | Rh123 counter 92.0
CCN(CC)S(=O)(=O)c1ccc(C(=O)NCC2CCCCC2)cc1	none (no result: TAG inh)
CCCCCCCCN1C(=O)[C@H](CC(=O)N2CCCCC2)C[C@@]2(C(=O)OC)CCCCC=C12	none (no result: TAG inh)
CCCCNCCOCCOc1ccccc1-c1ccccc1	MPTP inh 82.9 (no result: TAG inh) | Rh123 counter inactive | MPTP swell DR inactive | MPTP counter DR inactive
CCc1nnc(NC(=O)CN2CCN(Cc3ccccc3Cl)CC2)s1	none
N#CC(/C(=N/S(=O)(=O)c1cccs1)c1ccccc1)c1nc2ccccc2[nH]1 (configuration not stated)	MPTP inh 66.0 (no result: TAG inh) | Rh123 counter 71.9
NC(c1csc(Nc2nncc3ccccc23)n1)C1CCCCC1 (configuration not stated)	none
COc1ccc2cc(CNCCOCCOCCNCc3ccc4cc(OC)ccc4c3)ccc2c1	MPTP inh 97.2 | Rh123 counter inactive
CC1=C(C(=O)N(C(C)C)C(C)C)CC(CC(=O)NCc2ccco2)C(=O)N1CCCN1CCCC1=O (configuration not stated)	none (no result: TAG inh)
CSc1ccccc1NC(=O)Nc1cccc(Cl)c1	MPTP inh 62 (no result: TAG inh) | Rh123 counter 85
CCn1c(COc2ccc3c(c2)OCO3)nnc1SCC(=O)c1ccc(Cl)cc1	MPTP inh 58 | Rh123 counter 79
COc1ccc(-c2c[n+]3c4n2CCCCC4=C(c2ccc(Br)cc2)C3)cc1	MPTP inh 56 (no result: TAG inh) | Rh123 counter 68
CN(C)S(=O)(=O)c1cc(NC(=O)CSc2ncc(C(F)(F)F)cc2Cl)ccc1Cl	MPTP inh 74 (no result: TAG inh) | Rh123 counter 86
Fc1ccc(-[n+]2nc(Nc3ccccc3)sc2-c2c3ccccc3cc3ccccc23)cc1	MPTP inh 91.7 (no result: TAG inh) | Rh123 counter 110.6
CC(C)(C)c1ccc(C(=O)N2CCN(c3nc4ccccc4o3)CC2)cc1	MPTP inh 52 | Rh123 counter 44
Cc1ccc(NC(=O)c2cc3ccccc3o2)nc1	none
Cc1nc2ccccc2c(=O)n1Cc1ccco1	none
N#CCCn1nc(-c2ccccc2)cc1Nc1ccccc1NC(=O)C(F)(F)F	none (no result: TAG inh)
O=C(C[C@@H]1CC[C@@H]2[C@H](COC[C@H](O)CN2CCC(F)(F)F)O1)NCc1ccc2c(c1)OCO2	none (no result: TAG inh, NadD block)
Cc1oc(-c2ccccc2Cl)nc1CS(=O)(=O)CC(=O)N1CCOCC1	none
CC(=O)c1sc(NC(=O)C=C(C)C)nc1C	none (no result: TAG inh)
Cc1ccc2c(c1)C1CN(C)CCC1N2C(=O)c1cccc(S(=O)(=O)N(C)C)c1 (configuration not stated)	none
OC1(c2ccc3ccccc3c2)CCN(Cc2ccccc2)C1 (configuration not stated)	MPTP inh 55 | Rh123 counter inactive | MPTP swell DR inactive | MPTP counter DR inactive
O=C(O)c1ccc(-n2nc(C(F)(F)F)cc2-c2cccs2)cc1	none (no result: TAG inh)
CN(C)Cc1c(C(=O)N/N=C/c2cccc(OCc3c(F)cccc3Cl)c2)nnn1-c1nonc1N	MPTP inh 61 (no result: TAG inh) | Rh123 counter inactive | MPTP swell DR 6.3 | MPTP counter DR <2.5
O=C(COC(=O)c1ccc(O)cc1O)N=c1sccn1Cc1ccccc1Cl	none
CCCc1c(C(=O)N/N=C/c2ccc(OC)c(OCc3ccccc3)c2)nnn1-c1nonc1N	none (no result: TAG inh)
CC(=O)c1ccc(NC(=O)Nc2ccc3c(c2)N(C)C(=O)CS3)cc1	MPTP inh 96.3 | Rh123 counter 77.3
O=C(CCc1c[nH]c2ccccc12)N1CCCCCCC1	none
CCCCN(CCCC)S(=O)(=O)c1ccc(NC(=O)c2cccs2)cc1	MPTP inh 85.9 (no result: TAG inh) | Rh123 counter 72.5
Cc1cccc(-n2ncc3c2CCCC3NC(=O)c2ccncc2)c1C (configuration not stated)	MPTP inh 86.3 | Rh123 counter 90.1
COc1cccc(NC(=O)Nc2ccccc2SC)c1	none
Cc1cccc(C)c1NC(=O)C[N+](C)(C)CC(O)COc1cccc2ccccc12 (configuration not stated)	MPTP inh 81 | Rh123 counter inactive | MPTP swell DR 3.3 | MPTP counter DR 51
CCCOc1ccc(S(=O)(=O)NNC(=O)c2cc3ccccc3o2)cc1	MPTP inh 66 (no result: TAG inh) | Rh123 counter 31
C=CC[C@@H](CC(=O)NCCO)C(=O)NCCOC(=O)[C@@H](CC=C)Cc1ccc(F)cc1	none
O=C(c1ccc(S(=O)(=O)c2ccc(F)cc2)c([N+](=O)[O-])c1)N1CCCCCC1	MPTP inh 78.3 (no result: TAG inh) | Rh123 counter 67.8
O=C(Nc1ccc([N+](=O)[O-])cc1)NN1CCCCCC1	MPTP inh 102.5 | Rh123 counter 86.7
CCOc1ccc(/C(O)=C2/C(=O)C(=O)N(CCN(CC)CC)C2c2ccco2)cc1 (configuration not stated)	none
C[C@H]1CN([C@@H](C)CO)C(=O)CCCn2nncc2CO[C@@H]1CN(C)Cc1cccc(C(=O)O)c1	none (no result: TAG inh)
CCOC(=O)N(C)OC(=O)Nc1ccc(Cl)c(Cl)c1	MPTP inh 73.4 (no result: TAG inh) | Rh123 counter 83.1
O=C(CSc1nc2ccc([N+](=O)[O-])cc2[nH]1)c1ccc2ccccc2c1	MPTP inh 99 (no result: TAG inh) | Rh123 counter 68
Nc1ccc(C=C2C=Cc3ccccc32)cc1	none
CCN(C(=O)COC(=O)/C=C/c1cccc([N+](=O)[O-])c1)c1c(N)n(Cc2ccccc2)c(=O)[nH]c1=O	none
CC(=O)c1cccc(N=c2scc(-c3ccc(S(=O)(=O)N4CCOCC4)cc3)n2CCO)c1	MPTP inh 97.4 (no result: TAG inh) | Rh123 counter 86.8
CC(NS(=O)(=O)c1ccc2c(c1)c(=O)n(C)c(=O)n2C)C(=O)NC1CCCCC1 (configuration not stated)	none (no result: TAG inh)
Cc1cc(C)nc(NS(=O)(=O)c2ccc(NC(=O)c3cccs3)cc2)n1	none
CC(=O)c1sc(NC(=O)C2(F)C(F)(F)C(F)(F)C(F)(F)C(F)(F)C2(F)F)nc1C	MPTP inh 95 (no result: TAG inh) | Rh123 counter 91
Cc1noc(-c2ccc(C(F)(F)F)cc2)c1NC(=O)Nc1ccc(Cl)cc1	MPTP inh 75.3 | Rh123 counter 71.6
O=C(c1cc(COc2cccc(C(F)(F)F)c2)on1)N1CCC(c2ccncc2)CC1	MPTP inh 96.7 | Rh123 counter 98.8

From PubChem
